KCNK9 inh = inhibitors of human KCNK9 two-pore domain potassium channel | 310,000 compounds, 1.2% hits | Q9NPC2 | B-score at 10 µM | HEK293 KCNK9, FluxOR thallium flux fluorescence; hits give low values;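 active = ratio B-score over 3 SD below the library mean, with starting fluorescence within 5 SD of its mean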;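 note: negative B-score means less thallium flux so channel inhibition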
TMEM16A inh = mouse TMEM16A channel inhibition, primary screen. Q8BHY3. HEK293 TMEM16A/YFP iodide influx fluorescence, ionomycin. normalized B-score (activity score, 25-100; higher = stronger inhibition) at 10 µM. 310,000 compounds, 1.2% hits. AID 588511;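 active = ratio plate-corrected score three or more library SD toward inhibition, starting fluorescence score within five deviations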;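 note: score derived from kinetic fluorescence span divided by baseline fluorescence per well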
KCNK3 block = human KCNK3 channel inhibition, primary screen | B-score at 10 µM | O14649 | 340,000 compounds, 0.84% hits | AID 602410 | CHO-KCNK3 thallium flux, FluxOR fluorescence; hits give low values;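 active = B-score under library mean minus 4 SD, starting fluorescence ratio at most library mean plus 5 SD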;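 note: more negative B-score means stronger inhibition of thallium flux through KCNK3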
Target sequence (O14649 whole entry, looked up): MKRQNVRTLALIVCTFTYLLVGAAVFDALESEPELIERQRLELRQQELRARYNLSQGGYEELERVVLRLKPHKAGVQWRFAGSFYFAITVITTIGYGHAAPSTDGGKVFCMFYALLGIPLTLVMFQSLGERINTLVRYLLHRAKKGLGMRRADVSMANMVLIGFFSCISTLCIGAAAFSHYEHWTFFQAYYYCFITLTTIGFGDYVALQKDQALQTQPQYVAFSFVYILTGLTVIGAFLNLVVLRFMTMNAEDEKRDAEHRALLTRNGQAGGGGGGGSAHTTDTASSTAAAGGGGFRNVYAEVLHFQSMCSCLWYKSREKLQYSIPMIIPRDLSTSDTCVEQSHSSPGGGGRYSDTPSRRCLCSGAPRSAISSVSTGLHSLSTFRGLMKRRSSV
Kir21 inh = Kir2.1 (mouse) channel inhibition | HEK293-Kir2.1, FluxOR thallium flux fluorescence; hits give low values | P35561 | 310,000 compounds, 0.85% hits | AID 1672 | B-score at 10 µM;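 active = fluorescence ratio B-score at or below minus 3 SD of library scores, with starting-brightness B-score within 2 SD, cut at about -4.2 in these data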;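 note: channel flux triggered by added potassium and thallium sulfate stimulus; B-score of peak minus minimum fluorescence over baseline after thallium stimulus; more negative B-score means stronger Kir2.1 block with less thallium influx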
TMEM16A act = mouse TMEM16A channel activation, primary screen; B-score at 10 µM; AID 623877; 340,000 compounds, 0.3% hits; Q8BHY3; HEK293 TMEM16A/YFP-H148Q/I152L, iodide quench fluorescence; hits give low values;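 active = fluorescence-ratio B-score plate-corrected deviation score at least 3 library SD below zero, with starting fluorescence score within 5 deviations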;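 note: channel opened by trigger with iodide after compound preincubation; score built on the fluorescence ratio of max minus min over baseline; more negative score means more quench and so TMEM16A activation or potentiation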
TMEM16A reconf = TMEM16A (mouse) chloride channel inhibition, re-confirmation; HEK293 TMEM16A/YFP-H148Q, iodide quench fluorescence; ionomycin added to raise cell calcium; shares compounds with TMEM16A inh; 2,300 compounds, 39% hits; inhibition, % at 10 µM;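 active = mean duplicate percent inhibition, scaled so buffer wells are 0 and the reference blocker 100, over three buffer SD above buffer mean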
TMEM16A Ca cntr = counter-screen for TMEM16A inhibitors: effect on calcium mobilization; shares compounds with TMEM16A inh; TMEM16A/YFP HEK293, Fluo4 calcium mobilization; calcium response (% of ionomycin), % at 10 µM; 2,300 compounds, 2% hits; AID 652231;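 active = duplicate-averaged calcium signal over 20% of the ionomycin maximum, relative to buffer baseline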;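 note: each well's signal is peak minus trough fluorescence divided by its pre-addition baseline; 0% = buffer wells and 100% = ionomycin wells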
Parental YFP cnt = parental YFP-HEK293 iodide quench counter-screen activity; shares compounds with TMEM16A inh; ionomycin; YFP ratio F(max-min)/F0 at 10 µM; 2,300 tested, under 10 active;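 active = yellow fluorescent protein signal ratio exceeding the buffer control mean by over 5 SD of those controls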;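 note: ratio is mean of duplicate wells from kinetic YFP trace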
ClC-1 inh = rat ClC-1 inhibition, TMEM16A specificity screen; CHO ClC-1-YFP, iodide influx fluorescence quench; iodide control reads 0, buffer control 100; shares compounds with TMEM16A inh; 2,300 tested, under 10 active; AID 652236; ratio percent, % at 10 µM;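 active = duplicate-mean ratio percent above the mean of iodide-only control wells, which defines zero, plus 5 of their SD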;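 note: higher percent means stronger block of ClC-1 iodide influx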
* marks the source's active call; other numbers are inactive results; i = inactive; · = not tested or not shown. An excerpt weighted towards active compounds, which were near 3.5% of everything screened.

SMILES | KCNK9 inh | TMEM16A inh | KCNK3 block | Kir21 inh | TMEM16A act | TMEM16A reconf | TMEM16A Ca cntr | Parental YFP cnt | ClC-1 inh
O=S(=O)(NCCSCc1c(Cl)cccc1Cl)c1ccc2c(c1)OCCO2 | i | 25* | i | -1.6 | i | i | i | -1.1 | -10
CSc1nc2ccc(NS(=O)(=O)c3ccc(Cl)s3)cc2s1 | i | 100* | i | -1.5 | i | 32%* | i | -0.9 | -17
O=C(Nc1nnc(C(F)(F)F)s1)c1ccc(Br)s1 | i | 100* | i | 0.37 | i | 26%* | i | -0.93 | -16
O=C(COC(=O)c1ccncc1)Nc1cc(Cl)c(Cl)cc1Cl | · | i | · | · | · | · | · | · | ·
CC(=O)Nc1ccc(S(=O)(=O)N2CCCC(C(=O)O)C2)cc1 (stereo not drawn) | i | i | i | 1.5 | i | · | · | · | ·
CCc1nc(SCc2nnc(-c3ccc(C)cc3)o2)c2c(C)c(C)sc2n1 | i | i | · | 0.52 | · | i | i | -1.2 | -8
O=C(Nc1cccnc1)Nc1ccccc1Cl | i | 100* | i | 0.1 | i | i | i | -0.91 | -6
O=C(O)c1ccccc1CC(CCc1ccccc1)C(=O)O (stereo not drawn) | · | · | i | · | i | · | · | · | ·
S=C(NCC1CCCCC1)Nc1ccc(Oc2ccccc2)cc1 | i | 100* | i | -5.2 | i | 20%* | i | -1.3 | -20
CC(C)N(CCCNC(=O)Cn1c(=O)c2cccn2c2ccccc21)Cc1ccccc1 | i | i | i | -1.2 | i | · | · | · | ·
CC(=O)Nc1ccc(NC(=O)c2cc(-c3cc(C)cc(C)c3O)n[nH]2)cc1 | i | i | i | -0.35 | i | · | · | · | ·
CCCn1c(=O)c(C(=O)NNC(=O)c2ccccc2Cl)c(O)c2ccccc21 | i | 100* | i | 0.01 | -4.6* | i | i | -0.95 | -14
Cc1ccc(S(=O)(=O)Nc2nc3ccccc3nc2NCc2ccco2)cc1C | i | 100* | i | -0.89 | i | i | i | -0.97 | -15
O=C(Nc1ccc(S(=O)(=O)N2CCOCC2)cc1)C1CCCCC1 | i | 25* | i | 2.6 | i | i | i | -1 | -4
COc1cc(CNCCN2CCOCC2)ccc1OCc1c(Cl)cccc1Cl | i | i | · | -3.1 | · | · | · | · | ·
COc1ccc(CN2CCc3c([nH]c4ccccc34)C2)cc1Br | i | 100* | i | -4.3* | i | i | i | -1 | -4
CC(C)(C)NC(=O)CSc1nnc(-c2ccncc2)n1Cc1ccccc1 | i | i | i | 0.42 | i | · | · | · | ·
COc1ccc2c(c1)CCCN2C(N)=O | i | i | i | 0.66 | i | · | · | · | ·
NC(=O)CC(NC(=O)Cc1cccc2ccccc12)c1ccc(N2CCN(c3ccccn3)CC2)c([N+](=O)[O-])c1 (stereo not drawn) | i | i | i | 0.19 | i | · | · | · | ·
CC(=O)c1nnn(-c2nc(N)nc(N(c3ccccc3)c3ccccc3)n2)c1C | i | i | i | -1.2 | i | · | · | · | ·
COc1ccc(-n2c(SCC(=O)C(C)(C)C)nc3c(sc(=S)n3-c3ccccc3)c2=O)c(OC)c1 | i | i | i | -1.6 | i | · | · | · | ·
COCCCNC(=S)N1CCN(c2nc(-c3ccccc3)cs2)CC1 | i | 25* | i | -0.69 | i | i | i | -0.83 | -10
CS(=O)(=O)N1CCC(C(=O)Nc2cc(Cl)cc(Cl)c2)CC1 | i | i | i | 1.9 | i | · | · | · | ·
O=C(NCCCN1CCOCC1)c1cc2ccccc2cc1O | i | i | i | -0.2 | i | · | · | · | ·
O=C(Nc1ccccc1C(=O)N1CCCC1)c1ccc(Cl)c([N+](=O)[O-])c1 | i | i | i | 0.38 | i | · | · | · | ·
SMILES | KCNK9 inh | TMEM16A inh | KCNK3 block | Kir21 inh | TMEM16A act | TMEM16A reconf | TMEM16A Ca cntr | Parental YFP cnt | ClC-1 inh
COc1ccccc1CC1S/C(=N/N=C/c2ccco2)NC1=O (stereo not drawn) | i | i | i | 0.83 | i | · | · | · | ·
CCOc1cc2[nH]c(=S)n(Cc3ccc(C(=O)NCC(OC)OC)cc3)c(=O)c2cc1OCC | i | 100* | i | -0.7 | i | i | i | -1.1 | -6
Brc1ccc(CSc2nnc3ccccn23)cc1 | i | i | i | -0.36 | i | · | · | · | ·
O=C(Nc1ccccc1C(=O)Nc1nnc(C(F)(F)F)s1)c1ccccc1Cl | i | 100* | i | -1.3 | i | 33%* | i | -1.2 | -12
Cc1ccc(S(=O)(=O)N2CCN(C(=O)CN3C(=O)NC4(CCCC4)C3=O)CC2)c(C)c1 | i | i | i | -0.53 | i | · | · | · | ·
C=CCOC(=O)C1=C(C)NC(=O)NC1c1cc2c(cc1Br)OCO2 (stereo not drawn) | i | i | i | 0.14 | i | · | · | · | ·
CCCn1c(=O)c(C(=O)NNC(=O)c2ccccc2[N+](=O)[O-])c(O)c2ccccc21 | i | i | i | 0.28 | i | · | · | · | ·
COc1ccc(C)c(NC(=O)NCCc2cnc[nH]2)c1 | i | i | i | -0.05 | i | · | · | · | ·
O=C(c1cccc(COc2ccc(Cl)cc2Cl)c1)N1CCN(c2ccccn2)CC1 | i | 100* | i | -0.41 | i | i | i | -1.2 | -14
CSc1ccccc1NC(=O)Nc1cccc(F)c1 | i | i | i | -1.3 | i | · | · | · | ·
O=C(CSc1nnc(-c2ccncc2)n1Cc1ccco1)Nc1nc(-c2ccccc2)cs1 | i | 25* | i | 0.28 | i | 30%* | i | -1.1 | -6
Cc1occc1C(=O)Nc1ccc(Br)cc1F | i | 100* | i | -0.08 | i | i | i | -0.87 | -11
CC1(c2cccc(Br)c2)NC(=O)N(CC(=O)Nc2ccc3c(c2)OCCO3)C1=O (stereo not drawn) | · | · | i | · | i | · | · | · | ·
N#C/C(=N\Nc1ccc(F)cc1)C(=O)C1CC1 | i | 25* | i | 2.6 | i | 26%* | i | -0.82 | -14
CCN(CC)S(=O)(=O)c1ccc(NC(=O)c2ccc(CN3CCOCC3)cc2)cc1 | i | 100* | i | 2.2 | i | 30%* | i | -1.1 | -8

High-throughput results (PubChem)
